We go through 16 molecules from ChEMBL document CHEMBL1961873, “Compounds: GSK PKIS; Assays: Nanosyn kinase panel” (2012).

Assay [1] relates to Tyrosine-protein kinase ABL1 (Homo sapiens), P00519 [T315I]. The settings on record: at 1 µM.
The test system of assay [2] is Tyrosine-protein kinase ABL1 (Homo sapiens), P00519 [Y253F]. Conditions: at 0.1 µM.
Assay [3] has the same test system. Conditions: at 1 µM.
Assay [4] deals with Tyrosine-protein kinase ABL1 (Homo sapiens) (UniProt P00519). The settings on record: at 0.1 µM.
For assay [5] the target is unchanged. The settings on record: at 1 µM.
Assay [6] concerns the target ALK tyrosine kinase receptor (Homo sapiens) (UniProt Q9UM73). Conditions: at 0.1 µM.
For assay [7] the target is unchanged. Conditions: at 1 µM.
Assay [8] has as its target Tyrosine-protein kinase ABL2 (Homo sapiens) (UniProt P42684). Conditions: at 0.1 µM.
Assay [9] has the same target. The settings on record: at 1 µM.
The target of assay [10] is Tyrosine-protein kinase receptor UFO (Homo sapiens) (UniProt P30530). The settings on record: at 0.1 µM.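 Further: values are mean percent inhibition of AXL from the GSK PKIS screen.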
Chain of Tyrosine-protein kinase receptor UFO (Homo sapiens) (P30530 whole entry): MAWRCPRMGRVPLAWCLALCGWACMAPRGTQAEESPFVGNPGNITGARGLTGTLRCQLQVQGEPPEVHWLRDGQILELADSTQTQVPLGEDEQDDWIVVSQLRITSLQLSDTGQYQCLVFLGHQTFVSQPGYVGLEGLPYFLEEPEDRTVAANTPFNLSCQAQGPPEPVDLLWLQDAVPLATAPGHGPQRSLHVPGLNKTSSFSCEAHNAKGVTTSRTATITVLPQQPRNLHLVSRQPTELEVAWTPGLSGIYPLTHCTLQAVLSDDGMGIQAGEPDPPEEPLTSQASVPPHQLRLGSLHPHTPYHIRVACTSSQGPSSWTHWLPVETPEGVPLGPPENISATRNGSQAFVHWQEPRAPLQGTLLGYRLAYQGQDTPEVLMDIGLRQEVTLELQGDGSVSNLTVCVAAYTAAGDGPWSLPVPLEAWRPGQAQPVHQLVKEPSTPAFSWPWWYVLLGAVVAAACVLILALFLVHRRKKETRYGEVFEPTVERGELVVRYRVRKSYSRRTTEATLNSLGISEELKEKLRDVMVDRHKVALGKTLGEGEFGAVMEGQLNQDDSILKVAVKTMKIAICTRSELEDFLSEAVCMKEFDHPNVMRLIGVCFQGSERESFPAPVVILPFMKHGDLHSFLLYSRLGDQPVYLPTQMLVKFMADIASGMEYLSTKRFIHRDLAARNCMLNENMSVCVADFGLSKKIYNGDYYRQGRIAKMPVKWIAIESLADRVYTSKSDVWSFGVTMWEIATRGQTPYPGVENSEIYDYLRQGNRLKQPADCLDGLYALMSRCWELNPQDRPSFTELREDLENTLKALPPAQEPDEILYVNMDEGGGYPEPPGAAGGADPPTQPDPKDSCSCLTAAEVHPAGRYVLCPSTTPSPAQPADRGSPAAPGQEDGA

Chain of Tyrosine-protein kinase ABL2 (Homo sapiens) (P42684 whole entry): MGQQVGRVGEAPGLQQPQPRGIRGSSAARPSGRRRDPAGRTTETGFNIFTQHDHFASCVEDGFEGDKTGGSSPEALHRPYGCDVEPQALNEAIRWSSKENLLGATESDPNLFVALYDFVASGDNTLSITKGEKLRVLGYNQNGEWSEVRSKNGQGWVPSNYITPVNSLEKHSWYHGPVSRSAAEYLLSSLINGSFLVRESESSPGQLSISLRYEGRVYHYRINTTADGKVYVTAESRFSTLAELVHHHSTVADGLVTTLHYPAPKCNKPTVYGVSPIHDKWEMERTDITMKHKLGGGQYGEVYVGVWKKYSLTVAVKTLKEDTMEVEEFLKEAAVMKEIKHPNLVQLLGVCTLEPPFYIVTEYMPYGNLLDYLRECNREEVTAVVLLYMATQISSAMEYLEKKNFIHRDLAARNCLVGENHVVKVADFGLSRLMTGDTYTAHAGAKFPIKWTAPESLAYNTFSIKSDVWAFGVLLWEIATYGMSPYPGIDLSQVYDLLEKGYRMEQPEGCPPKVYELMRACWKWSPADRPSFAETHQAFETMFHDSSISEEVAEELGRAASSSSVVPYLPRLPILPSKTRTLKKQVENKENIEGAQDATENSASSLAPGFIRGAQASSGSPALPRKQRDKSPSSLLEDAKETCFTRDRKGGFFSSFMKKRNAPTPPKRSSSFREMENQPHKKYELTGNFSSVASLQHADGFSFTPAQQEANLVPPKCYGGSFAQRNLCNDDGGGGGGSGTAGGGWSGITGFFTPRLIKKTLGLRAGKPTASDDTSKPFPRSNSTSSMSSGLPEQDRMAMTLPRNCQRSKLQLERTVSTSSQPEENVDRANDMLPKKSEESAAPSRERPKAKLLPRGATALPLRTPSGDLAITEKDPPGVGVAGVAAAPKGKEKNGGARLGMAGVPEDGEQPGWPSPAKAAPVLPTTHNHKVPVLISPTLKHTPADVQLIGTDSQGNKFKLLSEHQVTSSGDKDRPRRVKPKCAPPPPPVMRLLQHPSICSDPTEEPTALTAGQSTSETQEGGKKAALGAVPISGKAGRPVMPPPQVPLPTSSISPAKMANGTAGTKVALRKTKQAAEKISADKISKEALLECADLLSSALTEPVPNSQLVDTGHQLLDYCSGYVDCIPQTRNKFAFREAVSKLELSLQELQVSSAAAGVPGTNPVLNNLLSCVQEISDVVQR
Chain of ALK tyrosine kinase receptor (Homo sapiens) (Q9UM73 19-1620 limits assumed): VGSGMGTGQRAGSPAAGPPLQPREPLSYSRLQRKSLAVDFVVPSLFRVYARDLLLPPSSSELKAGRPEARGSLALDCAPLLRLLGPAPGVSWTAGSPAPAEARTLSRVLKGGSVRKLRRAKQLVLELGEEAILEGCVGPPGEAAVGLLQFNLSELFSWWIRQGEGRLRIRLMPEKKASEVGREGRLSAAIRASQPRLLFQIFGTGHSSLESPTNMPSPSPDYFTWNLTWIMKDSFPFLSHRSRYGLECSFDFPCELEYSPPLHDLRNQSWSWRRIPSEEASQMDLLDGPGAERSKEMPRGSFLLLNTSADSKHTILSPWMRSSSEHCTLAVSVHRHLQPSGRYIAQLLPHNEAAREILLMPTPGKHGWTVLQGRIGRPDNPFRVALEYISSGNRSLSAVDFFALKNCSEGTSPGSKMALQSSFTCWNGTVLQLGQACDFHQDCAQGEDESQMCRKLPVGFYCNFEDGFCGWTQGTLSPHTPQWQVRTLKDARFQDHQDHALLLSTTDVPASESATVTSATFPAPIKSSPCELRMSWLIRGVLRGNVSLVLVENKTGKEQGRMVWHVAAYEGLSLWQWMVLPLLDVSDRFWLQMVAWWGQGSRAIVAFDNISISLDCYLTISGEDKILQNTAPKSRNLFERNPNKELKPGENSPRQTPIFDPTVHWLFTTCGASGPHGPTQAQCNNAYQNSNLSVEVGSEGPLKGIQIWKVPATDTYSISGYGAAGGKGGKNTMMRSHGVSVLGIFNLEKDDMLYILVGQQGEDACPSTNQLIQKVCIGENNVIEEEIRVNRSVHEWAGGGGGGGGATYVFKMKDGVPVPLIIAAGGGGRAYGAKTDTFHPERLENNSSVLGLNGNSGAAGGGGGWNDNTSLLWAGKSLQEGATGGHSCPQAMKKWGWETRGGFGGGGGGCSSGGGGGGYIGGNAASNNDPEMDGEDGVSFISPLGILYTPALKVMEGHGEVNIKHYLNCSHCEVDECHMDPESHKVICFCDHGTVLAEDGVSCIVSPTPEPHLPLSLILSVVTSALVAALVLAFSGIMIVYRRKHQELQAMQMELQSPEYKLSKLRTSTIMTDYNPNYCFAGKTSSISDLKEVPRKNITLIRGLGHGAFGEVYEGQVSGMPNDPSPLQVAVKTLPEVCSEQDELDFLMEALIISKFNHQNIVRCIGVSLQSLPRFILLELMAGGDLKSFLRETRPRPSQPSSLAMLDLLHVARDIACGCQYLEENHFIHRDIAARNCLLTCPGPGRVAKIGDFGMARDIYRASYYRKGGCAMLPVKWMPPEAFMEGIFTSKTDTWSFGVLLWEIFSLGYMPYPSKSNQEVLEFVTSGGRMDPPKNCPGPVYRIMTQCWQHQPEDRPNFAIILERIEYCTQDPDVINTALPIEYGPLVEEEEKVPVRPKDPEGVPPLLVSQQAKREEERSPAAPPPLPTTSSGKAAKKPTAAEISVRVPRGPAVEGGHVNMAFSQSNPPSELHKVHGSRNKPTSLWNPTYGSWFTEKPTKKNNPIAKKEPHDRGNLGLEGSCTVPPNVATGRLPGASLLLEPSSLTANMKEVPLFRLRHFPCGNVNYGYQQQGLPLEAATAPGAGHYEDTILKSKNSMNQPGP

For `COc1ccc2cc(-c3c(-c4ccncc4)nc(-c4ccc([S+](C)[O-])cc4)n3C)ccc2c1` (stereo not given), the inhibition came out at 12.1% in assay [1]; 1.26% in assay [2]; 4.12% in assay [3]; 2.44% in assay [4]; 8.87% in [5]; 1.63% in assay [6]. The inhibition is 3.57% in [7], 2.63% in assay [8], 9.3% in [9] and -6.33% in assay [10].
In the case of `CCn1c(-c2nonc2N)nc2ccncc21`, the inhibition in [1] was -0.3%; in assay [2], -0.36%; in assay [3], 1.17%; in [4] it was 1.53%; in assay [5] it was 3.89%; in assay [6], 1.59%. Also, the inhibition was 1.87% in assay [7], 2.85% in [8], -1.97% in assay [9] and -1.17% in assay [10].
`Cn1cc(C=C2C(=O)Nc3cccnc32)c2ccccc21`: the inhibition worked out at 43.9% in assay [1]; 10.6% in assay [2]; 48.7% in assay [3]; 7.81% in assay [4]; 44.7% in [5]; 5.12% in [6]. Besides, the inhibition in [7] is 9.81%; in [8], 3.71%; in assay [9] it was 20.9%; in assay [10], -2.84%.
Turning to `COc1cc(C)c(NC(=O)CN(C)C)cc1Nc1nc(Nc2cccc(F)c2C(N)=O)c2cc[nH]c2n1`, the inhibition in assay [1] was 0.49%; in [2], 3.3%; in assay [3] it was -0.09%; in [4], 1.95%; in assay [5] it was 4.55%; in [6], 97.8%. Further, the inhibition in [7] is 88.9%; in [8] it was 1.11%; in [9] it was -0.02%; in assay [10], 17.6%.
As to `COc1cc2ncn(-c3cc(OCc4ccccc4C(F)(F)F)c(C(N)=O)s3)c2cc1OC`, the inhibition in assay [1] came to 14%; in assay [2] it was 5.48%; in assay [3], 19.4%; in assay [4], 2.17%; in [5], 17.9%; in [6], 0.14%. For the same molecule, the inhibition in assay [7] was 5.04%; in [8] it was 2.15%; in assay [9], 13.2%; in [10], -8.08%.
Consider `COc1cc(C=NNc2ncnc3c2cnn3-c2ccccc2)ccc1O`, for which the inhibition was 82.1% in assay [1]; 43.3% in assay [2]; 86.6% in assay [3]; 23.4% in [4]; 73.7% in assay [5]; 2.44% in assay [6]. For the same molecule, the inhibition in assay [7] is 6.69%; in assay [8], 11.6%; in [9], 71.5%; in [10] it was -1.48%.
For `CS(=O)(=O)Nc1ccc(N/C=C2\C(=O)Nc3ccccc32)cc1`, the inhibition in [1] was 18.3%; in assay [2], -0.43%; in assay [3], 12%; in [4], -0.3%; in assay [5] it was 11%; in assay [6], -2.22%. In addition, the inhibition came to 5.88% in assay [7], 0.2% in assay [8], 8.69% in assay [9] and 2.95% in assay [10].
`CC(=O)Nc1cccc(C#Cc2cncnc2Nc2ccc(OCc3cccc(F)c3)c(Cl)c2)n1`: the inhibition was 2.23% in assay [1]; 2.32% in [2]; 1.84% in assay [3]; 1.24% in assay [4]; 4.88% in assay [5]; -2.16% in assay [6]. The inhibition in [7] was -2.6%; in assay [8], 0.55%; in [9], 3.74%; in [10], 7.46%.
With `COc1ccc(-c2nn3ncccc3c2-c2ccnc(Nc3ccc(Cl)c(C(F)(F)F)c3)n2)cc1`, the inhibition was found to be 4.57% in assay [1]; 2.03% in assay [2]; 6.35% in assay [3]; 2.26% in [4]; 10.3% in assay [5]; 1.83% in [6]. Besides, the inhibition in [7] was 2.05%; in assay [8] it was 2.64%; in assay [9] it was 9.44%; in assay [10], -2.69%.
With `O=C1NC(=O)C(N2CCc3ccccc32)=C1c1ccc(Cl)cc1`, the inhibition in assay [1] was 1.87%; in assay [2] it was 6.01%; in [3], 5.27%; in [4], 4.41%; in assay [5] it was 7.9%; in [6], 3.63%. Besides, the inhibition in assay [7] is 4.31%; in [8] it was 4.83%; in [9], 8.28%; in assay [10] it was -4.63%.
Take `NS(=O)(=O)c1cccc(-c2ccc3c(NC(=O)C4CC4)n[nH]c3c2)c1`: the inhibition is 25.3% in assay [1]; 2.68% in [2]; 27% in assay [3]; -0.29% in assay [4]; 20.5% in [5]; -1.84% in assay [6]. The inhibition was -1.06% in [7], -1.16% in assay [8], 1.08% in assay [9] and 1.32% in assay [10].
In the case of `COC(=O)Nc1nc2cc(Oc3cccc(NC(=O)Nc4cc(C(F)(F)F)ccc4F)c3)ccc2[nH]1`, the inhibition in assay [1] is 12.6%; in assay [2], 5.16%; in assay [3], 19.8%; in assay [4], 0.82%; in [5] it was 24.6%; in assay [6], -1%. For the same molecule, the inhibition in assay [7] is 0.13%; in [8], 4.08%; in assay [9], 41.3%; in [10], -0.41%.
Consider `COc1ccc(COc2ccc(Cc3cnc(N)nc3N)cc2OC)cc1`, for which the inhibition is -2.04% in assay [1]; 3.15% in assay [2]; 0.75% in assay [3]; 3.16% in assay [4]; 7.34% in assay [5]; -0.54% in assay [6]. For the same molecule, the inhibition was 0.01% in assay [7], 3.27% in [8], 5.98% in assay [9] and 4.25% in [10].
Turning to `COc1ccccc1Nc1ncc(-c2ccccc2)o1`, the inhibition was 5.84% in assay [1]; 4.71% in assay [2]; 13.7% in assay [3]; 8.63% in assay [4]; 14.1% in [5]; 4.54% in assay [6]. For the same molecule, the inhibition is 9.47% in assay [7], 7.08% in [8], 11.2% in [9] and -6.45% in [10].
`COc1cc2ncn(-c3cc(OCc4ccccc4Cl)c(C(N)=O)s3)c2cc1OC`: the inhibition in assay [1] stood at 27.1%; in assay [2] it was 4.62%; in assay [3], 32.7%; in assay [4], 3.59%; in assay [5], 32.2%; in [6], 1.53%. The inhibition was 5.8% in assay [7], 1.8% in assay [8], 21.1% in assay [9] and 0.24% in [10].
Regarding `Cc1cccc(-c2n[nH]cc2-c2ccc3ncccc3n2)n1`, the inhibition is 2.07% in assay [1]; 3.03% in assay [2]; 25.9% in assay [3]; 5.29% in [4]; 37.2% in assay [5]; 2.05% in [6]. For the same molecule, the inhibition was 0.57% in assay [7], 3.75% in assay [8], 8% in assay [9] and -0.81% in assay [10].

A word on the inhibition: it is the change of the read-out against control, counted positive when it falls.
